Source: PubChem (The Scripps Research Institute Molecular Screening Center)
A selection: hits, their analogues and other compounds. The true share with any hit is near 0.9%.
PPARg SRC-1 ag: PPARgamma-driven SRC-1 recruitment agonism. PPARgamma-SRC-1 coactivator recruitment biochemical assay. activation, % at 8 µM. hit rate 0.41% among 200,000. AID 631; in the data active means activation above about 19%;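 further: 0% = DMSO and 100% = reference agonist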
Target sequence (P37231 whole entry, looked up): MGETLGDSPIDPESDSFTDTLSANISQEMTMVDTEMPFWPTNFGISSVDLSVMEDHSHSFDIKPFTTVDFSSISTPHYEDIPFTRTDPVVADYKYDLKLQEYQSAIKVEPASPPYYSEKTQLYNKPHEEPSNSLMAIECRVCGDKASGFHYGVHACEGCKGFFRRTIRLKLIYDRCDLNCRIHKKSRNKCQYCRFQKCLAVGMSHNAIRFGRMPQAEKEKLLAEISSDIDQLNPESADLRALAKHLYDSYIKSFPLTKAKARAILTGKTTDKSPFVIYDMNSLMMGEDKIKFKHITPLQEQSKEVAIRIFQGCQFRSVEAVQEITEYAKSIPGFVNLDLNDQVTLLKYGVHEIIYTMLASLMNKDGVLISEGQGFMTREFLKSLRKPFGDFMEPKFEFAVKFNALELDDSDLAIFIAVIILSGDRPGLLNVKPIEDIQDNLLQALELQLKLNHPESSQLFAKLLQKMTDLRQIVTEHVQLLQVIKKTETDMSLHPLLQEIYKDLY
SRC1 TRFRET art: TR-FRET artefact, counter-screen to PPARgamma/SRC-1 agonist assay; TR-FRET ratio at 8 µM; TR-FRET detection artefact counter-screen, emission ratio; stronger effect = higher value; hit rate 0.34% among 99,000; in the data active means TR-FRET ratio above about 2300
PPARg SRC3 recr: agonists of human PPARgamma SRC-3 coactivator recruitment; P37231; biochemical PPARgamma/SRC-3 coactivator recruitment assay; activation, % at 8 µM; hit rate 0.26% among 200,000; in the data active means activation above about 23%;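 further: 0% = DMSO and 100% = reference agonist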
SRC3 TRFRET art: flags TR-FRET format artefacts in PPARgamma SRC-3 recruitment agonist screen | TR-FRET artefact counter-screen, PPARgamma/SRC-3 format; stronger effect = higher value | hit rate 0.39% among 99,000 | TR-FRET ratio at 8 µM; in the data active means TR-FRET ratio above about 2000
PPARg SRC2 recr: PPARgamma-driven SRC-2 recruitment agonism; P37231; PPARgamma LBD-SRC-2 recruitment, biochemical; activation, % at 8 µM; hit rate 0.34% among 200,000;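 further: 0% = vehicle and 100% = reference agonist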
TR-FRET SRC-2 ct: counter-screen for PPARgamma SRC-2 recruitment agonists: TR-FRET artefact; TR-FRET ratio at 8 µM; stronger effect = higher value; hit rate 0.4% among 200,000; AID 1049; in the data active means TR-FRET ratio above about 2000
PPARg SRC2 conf: human PPARgamma SRC-2 recruitment agonism, confirmation; shares compounds with PPARg SRC3 recr; biochemical SRC-2 recruitment by PPARgamma; activation, % at 8 µM; hit rate 52% among 790;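 further: 0% = vehicle alone and 100% = reference agonist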
PPARg SRC1 ag: human PPARgamma SRC-1 recruitment agonism, confirmation; PPARgamma–SRC-1 coactivator recruitment biochemical assay; AID 1300; activation, % at 8 µM; hit rate 43% among 790; shares compounds with PPARg SRC3 recr; in the data active means activation above about 20%;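 further: 0% = vehicle wells and 100% = reference agonist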
PPARg SRC3 ag: confirmation of agonists of SRC-3 recruitment by human PPARgamma. activation, % at 8 µM. hit rate 29% among 790. biochemical PPARgamma-SRC-3 coactivator recruitment, agonist mode. shares compounds with PPARg SRC3 recr; in the data active means activation above about 24%;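 further: 0% = vehicle wells and 100% = reference agonist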
The depositor's hits bear a star; · = no result shown. Unless noted, no stated cut-off is given here; in the data, active means activation above about 22%; inactive means the rest.

SMILES | PPARg SRC-1 ag | SRC1 TRFRET art | PPARg SRC3 recr | SRC3 TRFRET art | PPARg SRC2 recr | TR-FRET SRC-2 ct | PPARg SRC2 conf | PPARg SRC1 ag | PPARg SRC3 ag
O=C(C1=C(O)C(=O)N(Cc2ccco2)C1c1cccnc1)c1cc2ccccc2o1 (configuration not stated) | 32.9* | · | 50.3* | · | 33.9* | 2097* | 21.2 | 15.4 | 14.1
Cc1cc(C)cc(NC(=O)NC2CCN(CC(=O)Nc3c(C)cc(C)cc3C)CC2)c1 | -3.3 | · | 3.8 | · | -5.6 | 1400 | · | · | ·
CCN(C(=O)COC(=O)c1cc(-c2cccc3ccccc23)nc2ccccc12)C1CCS(=O)(=O)C1 (configuration not stated) | 11.4 | 2115 | 10.4 | 2078* | 22.2* | 1710 | 9.6 | 7.5 | 5.4
CCC(CC)C(=O)Nc1nnc(-c2cccs2)s1 | 11.8 | · | 13.4 | · | 8.5 | 1582 | · | · | ·
Cc1ccc(NC(=O)CN2C(=O)N/C(=C/c3cc(C)n(-c4ccc(C(=O)O)cc4)c3C)C2=O)cc1 | -2.2 | 1781 | 1.1 | 1621 | 5.2 | 1549 | · | · | ·
O=C(OCn1ncc(Br)c(Br)c1=O)c1ccc(F)cc1 | 22.2* | · | 43.7* | · | 37.3* | 2296* | 43.3* | 29.3* | 30.6*
CCC1(C)Cc2c(C#N)c(N)sc(=S)c2CO1 (configuration not stated) | 12.4 | · | 27.0* | · | 12.9 | 1619 | 5.6 | 7.8 | 7.0
Oc1ccc(Cl)cc1CNc1ccc(Br)cn1 | 23.4* | · | 3.8 | · | 9.9 | 1491 | 0.9 | 9.0 | 6.3
CCCCCn1c(CN2CCN(C)CC2)nc2c1c(=O)n(C)c(=O)n2C | 5.2 | · | 26.2* | · | 11.4 | 1775 | 2.5 | 3.2 | 0.9
O=C(Nc1nc(-c2cccc3ccccc23)cs1)c1cnccn1 | 5.2 | 1909 | -1.2 | 1616 | 5.3 | 1569 | · | · | ·
CN(C)c1ccc(N/C=C/C(=O)c2ccc(F)cc2)cc1 | 7.7 | · | 26.5* | · | 21.0 | 1739 | 8.5 | 4.9 | 5.7
COc1ccccc1NC(=O)CSc1ncnc2c1oc1ccccc12 | -4.8 | · | 13.0 | · | 1.6 | 1618 | · | · | ·
Cc1[nH]c2ccccc2c1/C=C/c1cc[n+](C)cc1 | 24.6* | · | 16.7 | · | 10.2 | 1692 | 17.4 | 13.2 | 11.8
CCc1ccccc1NC(=O)c1ccc([N+](=O)[O-])s1 | 1.2 | 1767 | 7.6 | 1858 | 0.8 | 1810 | · | · | ·
COc1ccccc1-c1n[nH]c(=S)n1-c1ccccc1 | 61.9* | · | 83.8* | · | 63.3* | 2941* | 56.6* | 39.4* | 38.8*
CCCC(=O)Nc1sc2c(c1C#N)CCCCC2 | -5.0 | · | -13.0 | · | -3.6 | 1229 | · | · | ·
CCOc1nc(-c2ccccc2)ccc1-c1noc(-c2ccncc2)n1 | -3.5 | 1933 | 2.1 | 1406 | 0.3 | 1670 | · | · | ·
O=C(CSC1=NCCS1)N1CCOCC1 | -0.9 | · | -2.0 | · | -7.0 | 1411 | · | · | ·
CC(=O)C1=C(O)C(=O)N(Cc2ccccc2)C1c1ccco1 (configuration not stated) | 0.7 | 2214 | 0.2 | 1736 | -5.6 | 1701 | · | · | ·
Cc1ccc(C=Nc2ccc(N(C)C)cc2)o1 | 65.2* | · | 101.9* | · | 101.6* | 3126* | 1.3 | -3.2 | -0.9
CCOC(=O)CCS(=O)(=O)c1nc(-c2ccccc2)cc(C(F)(F)F)n1 | 15.4 | · | 12.7 | · | 15.1 | 1475 | · | · | ·
CCn1c(=O)cc(SCC(=O)N2CCOCC2)c2ccccc21 | 45.3* | · | 81.8* | · | 54.7* | 2862* | 34.5* | 22.0* | 22.3
